# Measured values reported in the supplement of paper PMC8728848.
# Shown is part of a subset that was picked to be rich in the strongest signals.
# What was measured:
# Assay in all cases: glycan array binding signal (z-score within array); higher = stronger binding
# Settings in all cases: glycan notation: IUPAC condensed, linker removed
# Fuc(a1-2)Gal = biological target: Fuc(a1-2)Gal
# How it was run: (§1)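 Glycan array data came from 3228 arrays in the Consortium for Functional Glycomics database, and only arrays with an available protein sequence were kept. Glycan names were put into IUPAC-condensed notation, and columns mapping to the same glycan were averaged. The binding signal is a within-array Z-score, averaged across arrays of one protein sequence run at different concentrations or buffers and across linkers. A negative Z-score can be read as non-binding.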
# [1] = biological target: Fuc(a1-2)Gal(b1-3)GlcNAc(b1-2)Man(a1-3)[Fuc(a1-2)Gal(b1-3)GlcNAc(b1-2)Man(a1-6)]Man(b1-4)GlcNAc(b1-4)GlcNAc
# How it was run: as §1
# [2] = biological target: Fuc(a1-2)Gal(b1-3)GlcNAc(b1-3)[Neu5Ac(a2-6)Gal(b1-4)GlcNAc(b1-6)]Gal(b1-4)Glc
# How it was run: as §1
# Fuc(a1-2)Gal(b1-4)Glc = biological target: Fuc(a1-2)Gal(b1-4)Glc
# How it was run: as §1
# [3] = biological target: Fuc(a1-2)Gal(b1-4)GlcNAc(b1-2)Man
# How it was run: as §1
# [4] = biological target: Fuc(a1-2)[Gal(a1-3)]Gal(b1-4)GlcNAc
# How it was run: as §1
# [5] = biological target: Fuc(a1-2)[Gal(a1-3)]Gal(b1-4)GlcNAc(b1-2)Man(a1-3)[Fuc(a1-2)[Gal(a1-3)]Gal(b1-4)GlcNAc(b1-2)Man(a1-6)]Man(b1-4)GlcNAc(b1-4)GlcNAc
# How it was run: as §1
# [6] = biological target: Fuc(a1-2)[Gal(a1-3)]Gal(b1-4)[Fuc(a1-3)]GlcNAc
# How it was run: as §1
# [7] = biological target: Fuc(a1-2)[GalNAc(a1-3)]Gal(b1-3)GlcNAc(b1-6)GalNAc
# How it was run: as §1
# [8] = biological target: Fuc(a1-3)[Gal(b1-4)]GlcNAc(b1-6)GalNAc
# How it was run: as §1
# [9] = biological target: Gal(a1-3)Gal(b1-3)[Fuc(a1-4)]GlcNAc(b1-2)Man(a1-3)[Gal(a1-3)Gal(b1-3)[Fuc(a1-4)]GlcNAc(b1-2)Man(a1-6)]Man(b1-4)GlcNAc(b1-4)GlcNAc
# How it was run: as §1
# [10] = biological target: Gal(a1-3)Gal(b1-4)GlcNAc(b1-2)Man
# How it was run: as §1
# Gal(a1-3)GalNAc = biological target: Gal(a1-3)GalNAc
# How it was run: as §1
# Gal(b1-2)Gal = biological target: Gal(b1-2)Gal
# How it was run: as §1
# [11] = biological target: Gal(b1-3)GlcNAc(b1-6)Gal(b1-4)GlcNAc
# How it was run: as §1
# [12] = biological target: Gal(b1-4)GlcNAc(b1-2)Man(a1-3)[Man(a1-6)]Man(b1-4)GlcNAc(b1-4)GlcNAc
# How it was run: as §1
# [13] = biological target: Gal(b1-4)GlcNAc(b1-3)Gal(b1-3)GalNAc
# How it was run: as §1
# [14] = biological target: Gal(b1-4)GlcNAc(b1-3)Gal(b1-4)GlcNAc(b1-2)[Gal(b1-4)GlcNAc(b1-3)Gal(b1-4)GlcNAc(b1-6)]Man(a1-6)[Gal(b1-4)GlcNAc(b1-3)Gal(b1-4)GlcNAc(b1-2)Man(a1-3)]Man(b1-4)GlcNAc(b1-4)[Fuc(a1-6)]GlcNAc
# How it was run: as §1
# [15] = biological target: Gal(b1-4)GlcNAc(b1-3)Gal(b1-4)GlcNAc(b1-3)Gal(b1-4)GlcNAc(b1-3)Gal(b1-4)GlcNAc(b1-2)Man(a1-3)[Gal(b1-4)GlcNAc(b1-3)Gal(b1-4)GlcNAc(b1-3)Gal(b1-4)GlcNAc(b1-3)Gal(b1-4)GlcNAc(b1-2)Man(a1-6)]Man(b1-4)GlcNAc(b1-4)[Fuc(a1-6)]GlcNAc
# How it was run: as §1
# [16] = biological target: Gal(b1-4)GlcNAc(b1-3)Gal(b1-4)GlcNAc(b1-3)Gal(b1-4)GlcNAc(b1-3)Gal(b1-4)GlcNAc(b1-3)Gal(b1-4)GlcNAc(b1-2)Man(a1-3)[Gal(b1-4)GlcNAc(b1-3)Gal(b1-4)GlcNAc(b1-3)Gal(b1-4)GlcNAc(b1-3)Gal(b1-4)GlcNAc(b1-3)Gal(b1-4)GlcNAc(b1-2)Man(a1-6)]Man(b1-4)GlcNAc(b1-4)[Fuc(a1-6)]GlcNAc
# How it was run: as §1
# [17] = biological target: Gal(b1-4)GlcNAc(b1-3)[GlcNAc(b1-6)]Gal(b1-4)GlcNAc
# How it was run: as §1
# Gal6S(b1-4)Glc6S = biological target: Gal6S(b1-4)Glc6S
# How it was run: as §1
# [18] = biological target: GalNAc(b1-4)GlcNAc(b1-3)GalNAc(b1-4)GlcNAc
# How it was run: as §1
# [19] = biological target: GlcNAc(a1-3)Gal(b1-4)GlcNAc
# How it was run: as §1
# [20] = biological target: GlcNAc(a1-6)Gal(b1-4)GlcNAc
# How it was run: as §1
# [21] = biological target: GlcNAc(b1-2)[GlcNAc(b1-6)]Man(a1-6)[GlcNAc(b1-2)Man(a1-3)]Man(b1-4)GlcNAc(b1-4)GlcNAc
# How it was run: as §1
# [22] = biological target: GlcNAc(b1-3)Gal(b1-4)GlcNAc(b1-2)Man(a1-3)[GlcNAc(b1-3)Gal(b1-4)GlcNAc(b1-2)Man(a1-6)]Man(b1-4)GlcNAc(b1-4)[Fuc(a1-6)]GlcNAc
# How it was run: as §1
# GlcNAc(b1-3)GalNAc = biological target: GlcNAc(b1-3)GalNAc
# How it was run: as §1
# [23] = biological target: Kdn(a2-3)Gal(b1-4)[Fuc(a1-3)]GlcNAc
# How it was run: as §1
# [24] = biological target: Neu5Ac(a2-3)Gal(b1-3)GlcNAc
# How it was run: as §1
binder,measurement,setting,value
Loc1 (Escherichia coli) (protein) APCALTNVGEQRGTYILKPLSMKGNLTAEKIENTGNIIECTDLQETTNAIKVHFLTQNALKFKVGSRHYIINFPFEYDGKKIELPGKSSYNLEEMLSAINFTIPYSIASVSDSSNTADIFPGTPFPLLFEIEVSSCTGNNTNCNSVRFNYNLNTILQVNLMTHHHHHH,glycan array binding signal (z-score),Fuc(a1-2)Gal,0.363
same,glycan array binding signal (z-score),[1],-1.09
same,glycan array binding signal (z-score),[2],-0.102
same,glycan array binding signal (z-score),Fuc(a1-2)Gal(b1-4)Glc,-0.622
same,glycan array binding signal (z-score),[3],-0.607
same,glycan array binding signal (z-score),[4],2
same,glycan array binding signal (z-score),[5],1.97
same,glycan array binding signal (z-score),[6],-0.548
same,glycan array binding signal (z-score),[7],-0.51
same,glycan array binding signal (z-score),[8],3.45
same,glycan array binding signal (z-score),[9],-0.81
same,glycan array binding signal (z-score),[10],0.198
same,glycan array binding signal (z-score),Gal(a1-3)GalNAc,7.25
same,glycan array binding signal (z-score),Gal(b1-2)Gal,1.18
same,glycan array binding signal (z-score),[11],0.216
same,glycan array binding signal (z-score),[12],-0.747
same,glycan array binding signal (z-score),[13],0.355
same,glycan array binding signal (z-score),[14],2.29
same,glycan array binding signal (z-score),[15],2.43
same,glycan array binding signal (z-score),[16],1.98
same,glycan array binding signal (z-score),[17],-0.48
same,glycan array binding signal (z-score),Gal6S(b1-4)Glc6S,0.298
same,glycan array binding signal (z-score),[18],0.68
same,glycan array binding signal (z-score),[19],-0.527
same,glycan array binding signal (z-score),[20],2.41
same,glycan array binding signal (z-score),[21],3.01
same,glycan array binding signal (z-score),[22],0.259
same,glycan array binding signal (z-score),GlcNAc(b1-3)GalNAc,-0.454
same,glycan array binding signal (z-score),[23],-0.405
same,glycan array binding signal (z-score),[24],-0.838
